Reference: PubChem BioAssay AID602371 (National Center for Advancing Translational Sciences (NCATS), 2012)
Records with an inconclusive call do not appear. Calls of active or inactive are those of the source. Calls come from the whole dose curve; as a rule, active = well fitted inhibition curve with a large enough effect; inconclusive = small, poorly fitted or top-dose-only effect; inactive = flat fitted curve, though single readings scatter.

assay: qHTS Assay for Inhibitors of Bacillus subtilis Sfp phosphopantetheinyl transferase (PPTase): SAR in B subtilis 168; conditions: Bacillus subtilis 168 growth inhibition
Text: The covalent attachment of a phosphopantetheinyl (4'-PP) arm to a variety of synthases and other proteins is a key posttranslational protein modification. The 4'-PP is installed on the proteins post-translationally from coenzyme A (CoA) on a conserved serine residue by action of phosphopantetheinyl transferase (PPTase) enzymes. Phosphopantetheinylation is essential for synthase activity, and removal of the PPTase gene precludes natural product synthesis in microorganisms, or in the case of fatty acid biosynthesis, renders the organism unviable. PPTase enzymes belong to a distinct structural superfamily. Within bacteria, these enzymes are grouped into two classes based upon primary structure, the AcpS-Type and Sfp-Type PPTases.
Sfp-type PPTases, corresponding to an activator of surfactin production in Bacillus subtilis, are responsible for modifying type I polyketide and nonribosomal peptide synthases of prokaryotes. Sfp-type PPTases are responsible for the activation of a variety of pathogen-associated virulence factors. Among these compounds are toxins such as mycolactone from Mycobacterium ulcerans, siderophores such as vibriobactin from Vibrio cholerae or mycobactin from Mycobacterium tuberculosis, as well as the mycolic acids which form the waxy cell wall of Mycobacteria. The biosyntheses of these natural products are considered attractive targets for drug design.
In search of small molecule Sfp-PPTase inhibitors, a fluorescence quenching assay was developed for detection of Bacillus subtilis Sfp-PPTase enzymatic activity in a miniaturized high-throughput format. The consensus ybbr acceptor peptide […] was N-terminally labeled with Black Hole Quencher-2 (BHQ-2) and used in combination with rhodamine-labeled coenzyme A as a co-substrate.
Phosphopantetheinyl transfer is a process essential to cellular viability and maintenance. Cell-permeable and stable compounds acting as PPTase inhibitors are anticipated to be antimicrobial agents in organisms with complimenting genotypes. […] This experiment evaluated a series of test compounds for antimicrobial activity with B. subtilis 168 (genotype: acpS+ and sfp-), a strain that contains a frameshift mutation in the sfp locus and thus requires a functional AcpS gene product for viability. [Mootz HD, 2001] This strain is expected to be sensitized to cell-permeable AcpS inhibitors, and insensitive to Sfp inhibitors.
NIH Chemical Genomics Center [NCGC]
NIH Molecular Libraries Probe Centers Network [MLPCN]
Assay Submitter (PI): Michale Burkart, University of California, San Diego
Bacillus subtilis 168 is maintained on lysogeny broth (LB) solidified by the addition of 1.5% w/v agar. Single colonies were used to LB medium (2 mL) and shaken overnight at 30 deg C. In the morning, this culture (100 uL) was used to seed a fresh LB medium (10 mL) and was shaken at 30 degC until the culture OD600 reached 0.5. This culture was diluted 1:100 in fresh LB medium to provide the inoculum below.
Bacterial susceptibility.
LB medium (2 uL) is dispensed into wells of a sterile white 1536-well plate. Test compounds (23 nL) prepared as serial dilutions in DMSO are added to the plate by pintool transfer. Innoculum (2 uL) is added, the plates are covered with a vented Kalypsys assay lid and incubated at 30 deg C. After 5 h, Bac-Titer Glo (4 uL; Promega Corp, Madison, WI) is added to the plates. They are incubated 10 minutes at room temperature and then the luminescence detected in a ViewLux multimodal plate reader.

Potency, active:
COc1ccnc(NC(=S)N2CCN(c3ccc(Cl)cc3Cl)CC2)c1 16.7 µM
COc1ccnc(NC(=S)N2CCN(c3ncc(C(F)(F)F)cc3Cl)CC2)c1 18.7 µM
Cc1cc(C)nc(NC(=S)N2CCN(c3cc(Br)cc(C(F)(F)F)c3)CC2)c1 16.7 µM
Cc1cc(C)nc(NC(=S)N2CCN(c3ccc(Cl)cc3Cl)CC2)c1 33.2 µM
Cc1cc(C)nc(NC(=S)N2CCN(c3ccc(Cl)c(Cl)c3)CC2)c1 37.3 µM
Cc1ccnc(NC(=S)N2CCCN(c3cccc(C(F)(F)F)c3)CC2)c1 11.8 µM
CSC(Cc1ccc(Cl)cc1)C(=O)Nc1ccc(Cl)cc1C(=O)O (centres undefined) 23.5 µM
Cc1ccnc(NC(=S)N2CCN(c3cc(C(F)(F)F)cc(C(F)(F)F)c3)CC2)c1 14.8 µM
Cc1ccnc(NC(=S)Nc2cccc(C(F)(F)F)c2)c1 18.7 µM
Cc1ccnc(NC(=S)N2CC3CN(c4cccc(C(F)(F)F)c4)CC3C2)c1 (centres undefined) 8.35 µM
Cc1ccnc(NC(=S)N2CCN(c3cccc(N(C)C)c3)CC2)c1 46.9 µM
Cc1ccnc(NC(=S)N2CC3CN(c4ncc(C(F)(F)F)cc4Cl)CC3C2)c1 (centres undefined) 16.7 µM
S=C(Nc1cc(Cl)ccn1)N1CCN(c2cccc(Cl)c2Cl)CC1 16.7 µM
Cc1cc(C)nc(NC(=S)N2CCN(c3ccc([N+](=O)[O-])cc3Cl)CC2)c1 14.8 µM
Cc1cc(C)nc(NC(=S)N2CC3CN(c4ccc(Cl)cc4C(F)(F)F)CC3C2)c1 (centres undefined) 11.8 µM
FC(F)(F)c1cc(N2CCN(C(=S)Nc3cc(Cl)ccn3)CC2)cc(C(F)(F)F)c1 6.63 µM
FC(F)(F)c1cccc(N2CCN(C(=S)Nc3cc(C(F)(F)F)ccn3)CC2)c1 16.7 µM
Cc1ccnc(NC(=S)N2CCN(c3cccc(C(F)(F)F)c3)CC2)c1 14.8 µM
COc1ccnc(NC(=S)N2CCN(c3cccc(Cl)c3Cl)CC2)c1 13.2 µM
